Mdm2 MdmX PPI – disrupts the human Mdm2-MdmX interaction; actives 3% (n = 330,000); O15151+Q00987; AID 485346; SaOS-2 split-luciferase Mdm2/MdmX complementation, luminescence; inhibition, % at 8 µM;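 active means inhibition of at least 50% at 8 µM in the primary screen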
Target sequence (O15151 whole entry, looked up): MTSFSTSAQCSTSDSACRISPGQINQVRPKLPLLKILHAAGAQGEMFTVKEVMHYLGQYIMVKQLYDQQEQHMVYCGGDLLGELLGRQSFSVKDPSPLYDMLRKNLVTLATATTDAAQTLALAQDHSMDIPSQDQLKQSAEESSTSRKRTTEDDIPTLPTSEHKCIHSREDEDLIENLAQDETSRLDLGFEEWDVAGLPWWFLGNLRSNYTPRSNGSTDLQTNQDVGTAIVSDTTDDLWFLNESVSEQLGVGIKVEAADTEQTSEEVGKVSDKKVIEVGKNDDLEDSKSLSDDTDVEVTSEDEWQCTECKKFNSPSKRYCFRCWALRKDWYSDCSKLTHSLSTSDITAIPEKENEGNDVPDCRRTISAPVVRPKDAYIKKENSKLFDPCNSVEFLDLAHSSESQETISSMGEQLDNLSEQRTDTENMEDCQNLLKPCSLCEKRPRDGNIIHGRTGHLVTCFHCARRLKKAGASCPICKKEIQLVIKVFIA
Target sequence (Q00987 whole entry, looked up): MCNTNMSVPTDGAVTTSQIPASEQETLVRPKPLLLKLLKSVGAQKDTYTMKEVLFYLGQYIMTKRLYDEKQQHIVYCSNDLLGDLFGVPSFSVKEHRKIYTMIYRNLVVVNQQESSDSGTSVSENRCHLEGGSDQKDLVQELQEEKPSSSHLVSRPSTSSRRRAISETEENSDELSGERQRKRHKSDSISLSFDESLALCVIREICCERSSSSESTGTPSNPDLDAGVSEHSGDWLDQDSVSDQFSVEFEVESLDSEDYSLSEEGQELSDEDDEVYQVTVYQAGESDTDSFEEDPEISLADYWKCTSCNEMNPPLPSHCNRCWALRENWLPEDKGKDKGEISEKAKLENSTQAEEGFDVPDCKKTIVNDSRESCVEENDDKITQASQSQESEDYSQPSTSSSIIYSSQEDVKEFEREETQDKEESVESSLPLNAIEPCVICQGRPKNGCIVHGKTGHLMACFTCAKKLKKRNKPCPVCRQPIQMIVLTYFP
Beta cell apopt – beta cell apoptosis inhibition; INS-1E cytokine-induced death, ATP luminescence, 48 h; percent of positive-control rescue, neutral wells zero; protection from apoptosis, % (no concentration beside the values); actives 0.8% (n = 300,000); AID 435005;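 active means Every replicate reaches about 75%, or at least half do and their mean reaches it too, limit read from the data; inconclusive means At least half of replicates reach the limit but their mean does not; inactive means Under half of replicates reach the limit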;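 further: higher means more ATP so stronger rescue from cytokine killing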
Calb FLC – C. albicans growth modulation with fluconazole; C. albicans CaCi-2 (fluconazole-resistant clinical isolate) + fluconazole, Alamar Blue growth, 48 h; actives 0.57% (n = 300,000); growth inhibition, % (no concentration beside the values); AID 1979;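 active means growth inhibition above about 58% in most replicates, limit read from the data, passing the limit was not always enough; inconclusive means exactly half the replicates above a set limit; inactive means most replicates below a set limit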;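 further: all wells also contain fluconazole at 8 µg/ml as a sub-toxic cotreatment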
CSC inhib – cancer stem cell inhibition; cancer stem cell-like cells viability, luminescence; inhibition, % at 7.5 µM; actives 1.1% (n = 300,000); AID 2717; in the data active means inhibition above about 75%; inconclusive means no clear call, values can overlap the other calls; tested in HMLE shEcad cells
MPTP block – permeability transition pore inhibition; actives 1.4% (n = 360,000); isolated mouse mitochondria, Ca2+ swelling absorbance, 30 min; inhibition, % at 10 µM;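 active means inhibition of 50% or more, scaled per plate between neutral and stimulator controls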
Mdm2-MdmX conf – confirmation of human Mdm2/MdmX interaction inhibitors; actives 55% (n = 10,000); AID 489028; Mdm2-MdmX binding, luminescent assay; shares compounds with Mdm2 MdmX PPI; inhibition, % at 8 µM; in the data active means inhibition above about 40%
Full FLuc ctr – counter-screen for Mdm2/MdmX inhibitors: full-length luciferase; shares compounds with Mdm2 MdmX PPI; SaOS-2 full-length luciferase counterscreen, luminescence; inhibition, % at 8 µM; actives 77% (n = 6,200);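 active means mean inhibition at 8 µM reaching about 37%, which flags the compound as non-specific, limit read from the data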;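 further: p53-null SaOS-2 cells with luciferase driven by a doxycycline-inducible promoter; compound on cells about two nights before reading with doxycycline added after day one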
A number is an active result; n = inactive; u = inconclusive; x = not tested or not shown. In the library only some 4.8% were active in any assay of this set; here they are far more common.

SMILES	Mdm2 MdmX PPI	Beta cell apopt	Calb FLC	CSC inhib	MPTP block	Mdm2-MdmX conf	others
COCCNCCCCOc1ccc(Br)cc1C	n	n	n	n	n	x
CCNC(=O)C1(C)CCCN(C(=O)c2cc(C)nn2C(C)(C)C)C1 (configuration not stated)	x	x	x	x	n	x
Cc1nnc2ccc(-c3cccc(NS(=O)(=O)c4ccccc4Cl)c3)nn12	56.3	n	n	n	n	57.0	Full FLuc ctr=55.5
COc1ccc(-c2csc(C(O)c3ccc(F)cc3)n2)cc1OC (configuration not stated)	x	x	x	x	n	x
COC(=O)[C@]12CCCCC=C1N(Cc1ccc3c(c1)OCO3)C(=O)[C@H](CC(=O)N1CCC(c3ccccc3)CC1)C2	x	x	x	x	n	x
COc1ccc(C2c3ccc4ccccc4c3Oc3ncn(CCCO)c(=N)c32)cc1OC (configuration not stated)	78.3	n	n	n	n	70.7	Full FLuc ctr=47.7
C=CCn1c(SCc2nc3ccccc3c(=O)[nH]2)nc2sc3c(c2c1=O)CCCC3	84.7	n	n	n	x	n
O=C(OCC(=O)N1CCCCCC1)c1ccccc1Br	n	n	x	n	n	x
Clc1ccc(Cn2ncc3c(NCc4ccco4)ncnc32)c(Cl)c1	74	n	n	n	x	66	Full FLuc ctr=n
Cc1ccc2c(C)nc(Nc3nc(CSc4nc5ccccc5[nH]4)cc(=O)[nH]3)nc2c1	59	90	u	n	n	58	Full FLuc ctr=n
COc1ccc(CC(=O)NCC2CCCN(Cc3cc(OC)cc(OC)c3)C2)cc1 (configuration not stated)	n	x	n	n	n	x
COc1ccc(S(=O)(=O)Nc2cc3c(cc2C(C)=O)OCO3)cc1	63	n	u	n	n	51	Full FLuc ctr=63
CCC1=NNc2cccc3c(OC)ccc1c23	62	n	n	x	x	n
O=C(/C=C/c1ccco1)NC(=S)Nc1nc(-c2ccc(Cl)cc2)cs1	61	n	n	x	n	54	Full FLuc ctr=67
Cc1ccc(NCN2C(=O)c3ccccc3C2=O)cc1Cl	x	x	x	x	n	x
CCN(CC)S(=O)(=O)c1cccc(-n2c(O)c(C=Nc3ccccc3C(=O)O)c3ccccc3c2=O)c1	67	n	n	n	n	68	Full FLuc ctr=37
Cc1ccc(N(CC(=O)Nc2cc(Cl)ccc2Oc2ccccc2)S(C)(=O)=O)c(C)c1	n	n	n	n	n	x
CCOC(=O)c1c(C)[nH]c(C(=O)CSc2nnnn2-c2ccc(C)cc2)c1C	66	n	n	n	n	n
COC(=O)Nc1nc(-c2ccccc2)c(C(=O)c2ccccc2)s1	61	n	n	n	n	54	Full FLuc ctr=95
COc1ccc(/C(C)=N/NC(=O)c2nnn(-c3nonc3N)c2-c2ccccc2)cc1	60.8	n	n	x	n	n
CC12CC3(C)CC(C)(C1)CC(C(=O)NCc1cccnc1)(C2)C3	n	n	n	n	n	x
O=C(O)CCC(=O)Nc1nnc(C(F)(F)F)s1	n	n	x	n	n	x
O=C(Oc1c(CN2CCOCC2)cc(Cl)c2cccnc12)c1ccccc1Br	52	97	87	n	n	n
CCCCCCCCCCCCCCCC[N+](C)(C)CC	92	117	77	101	n	81	Full FLuc ctr=n
CCN(CC)S(=O)(=O)c1ccc(OC(C)C)c(NC(=O)c2c3c(nc4ccccc24)CCN(Cc2ccccc2)C3)c1	55	n	n	x	n	54	Full FLuc ctr=80
SMILES	Mdm2 MdmX PPI	Beta cell apopt	Calb FLC	CSC inhib	MPTP block	Mdm2-MdmX conf	others
COc1ccc2c(CC(=O)Nc3ccc(OC)nc3)coc2c1	n	n	n	n	n	x
CCc1nnc(NC(=O)CN2CCN(Cc3ccccc3Cl)CC2)s1	n	n	n	n	n	x
c1ccc2c(c1)OCC(c1csc3ncnc(N4CCCCC4)c13)O2 (configuration not stated)	65	n	n	n	n	n
Cc1cc(C(=O)NNC(=O)CCCOc2ccccc2)c(C)o1	n	n	n	n	n	x
Cc1nnc2ccc(-c3cccc(NS(=O)(=O)c4cc(F)ccc4F)c3)nn12	n	n	n	n	n	x
CCCOC(=O)c1ccc(Oc2c(-c3ccc(OCC)cc3O)n[nH]c2C)cc1	71	n	n	137	n	n
COc1ccc(C(=O)Nc2nc(-c3ccccc3)c(C(C)=O)s2)c(OC)c1	58	n	u	n	n	n	Full FLuc ctr=113
COc1ccccc1-c1oc2ccccc2c1C#CC1(N)CCCCC1	74	n	x	130	n	n
O=C(NCc1cccnc1)c1cc(C(=O)NCc2cccnc2)cc([N+](=O)[O-])c1	x	x	x	x	n	x
COC1=CC(=O)C=C(OC)C1(O)CC(C)=O	x	x	x	x	n	x
Cc1ccc(-n2c(O)c(/C=N/NC(=O)C3COc4ccccc4O3)c3ccccc3c2=O)cc1 (configuration not stated)	60.4	n	n	x	n	n
C=CCC[C@H](Cc1ccc(F)cc1)C(=O)OC[C@H](Cc1c[nH]c2ccccc12)NC(=O)[C@H](CC=C)CC(=O)N(CCO)Cc1ccccc1	90	n	x	x	n	n
O=C(O)CCCCCN1C(=O)/C(=C/c2cn(-c3ccccc3)nc2-c2cccs2)SC1=S	x	x	x	x	n	x
NS(=O)(=O)c1ccc(N=Nc2ccc(=O)[nH]c2O)cc1	x	n	n	n	n	x
Cc1ccc(C(=O)Nc2cccc([N+](=O)[O-])c2)cc1S(=O)(=O)Nc1ccc(C(=O)O)cc1	n	n	n	n	n	x
OCC[C@@H]1C[C@H](O)[C@@H](O)[C@@]2(OCc3ccc4ccccc4c32)O1	x	x	x	x	n	x
Cc1ccc(Cn2cc(CN3CC(N4CCN(CCO)CC4)CS3(=O)=O)nn2)cc1 (configuration not stated)	x	x	x	x	n	x
CCOCCOC(=O)c1[nH]c2c(c1C)C(=O)CC(c1ccccc1)C2 (configuration not stated)	50.1	n	n	n	n	55.8	Full FLuc ctr=95.7
CCOc1cc(/C=N/O)ccc1OCc1ccc([N+](=O)[O-])cc1	n	n	n	x	n	x
O=C(Nc1ccc(S(=O)(=O)N2CCOCC2)cc1)c1cccs1	n	n	n	n	n	x
Oc1cccc(C2c3[nH]c4ccccc4c3CCN2Cc2ccc3c(c2)CCO3)c1 (configuration not stated)	57.8	n	n	n	n	43.2	Full FLuc ctr=52.9
COc1ccccc1N1CCN(c2nc3ccccc3nc2C(C#N)C(=O)OC(C)C)CC1 (configuration not stated)	n	n	n	n	n	x
Cc1ccc(C)c(NC(=S)N=Nc2c(O)n(C)c3ccc(S(=O)(=O)N4CCOCC4)cc23)c1	66.5	n	n	n	n	45.3	Full FLuc ctr=59.3
COc1cc(-c2cnc3c(NC=O)cc(-c4ccccc4Cl)cn23)cc(OC)c1OC	x	x	x	x	n	x
O=c1c2ccccc2sn1-c1ccccc1	76	n	n	n	n	n

High-throughput results as filed in PubChem BioAssay.
